Structures are written as SMILES. The panel holds about 83,000 compounds, 20% with a hit somewhere; the sample as a whole holds those more often.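 Testing used 96-well plates and a 48-hour single-concentration exposure. Example: -40 means 40% of the starting cells died.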 Values without a mark were called inactive. Calls of active or inactive are those of the source. The calls were made as follows: active = growth percent below 10; inactive = the rest.

We go through 18 compounds from PubChem BioAssay (NCI).

What all share (assay): NCI-60 one-dose screen, 48 h (100 = growth as untreated, 0 = no growth, -100 = all killed)
Common to all, as to settings: 10 µM unless noted

The subject of assay [1] is RPMI-8226 leukemia.
In assay [2] the test system is OVCAR-8 ovarian.
Assay [3] concerns OVCAR-5 ovarian.
Assay [4] deals with OVCAR-4 ovarian.
Assay [5] concerns SK-OV-3 ovarian.
The test system of assay [6] is IGROV1 ovarian.
Assay [7] deals with OVCAR-3 ovarian.
Assay [8] relates to HS 578T breast.
Assay [9] has as its system NCI/ADR-RES ovarian.
Assay [10] deals with T-47D breast.
The test system of assay [11] is BT-549 breast.
For assay [12], the system named is MDA-MB-435 melanoma.
For assay [13], the system named is SW-620 colon.
Assay [14] concerns MCF7 breast.
Assay [15] deals with HCT-116 colon.
The test system of assay [16] is HCC-2998 colon.
Assay [17] relates to KM12 colon.

In the case of `O=C1c2ccccc2NC(c2cn(-c3ccccc3)nc2-c2cccs2)N1Cc1ccccc1` (centres undefined), the growth in assay [1] is 76.2%; in assay [2] it was 90.3%; in [3], 90%; in [4] it was 87.1%; in assay [5], 84%; in assay [6], 69.3%. Further, the growth is 89.3% in [7]; 94.3% in assay [8]; 73.2% in [9]; 54.9% in assay [10]; 88.5% in assay [11]; 97.5% in assay [12]. The growth is 97.3% in [13]; 72% in [14]; 65.9% in assay [15]; 95.1% in assay [16]; 83.7% in [17].
As to `COc1ccc(O)c(-c2cc(-c3ccc(Cl)cc3)c(C#N)c(=O)[nH]2)c1`, the growth in [1] was 62.3%; in assay [2], 68.3%; in assay [3] it was 106%; in assay [4], 74.4%; in assay [5] it was 82.8%; in assay [6] it was 78.5%. In addition, the growth in assay [7] was 73.4%; in assay [8], 58.7%; in [9] it was 62.5%; in assay [10] it was 57.3%; in assay [11], 9.41% (active); in assay [12], 5.98% (active). The growth in [13] was 74.7%; in assay [14], 46.6%; in assay [15], 73.4%; in assay [17], 57.6%.
Regarding `COc1ccc(-c2cc(/C=C/C(=O)c3ccc(OC)c(OC)c3)[nH]n2)cc1`, the growth in assay [1] was -48.4% (active); in [3], 48.5%; in [4], 32.7%; in assay [5], 49.3%; in [6], 61%; in [7] it was -14.6% (active). Besides, the growth in assay [9] is -0.366% (active); in assay [10] it was 22.2%; in [11] it was -34.2% (active); in [12], 21.3%; in assay [13], -70.5% (active); in [14] it was 6.07% (active). The growth was -40.7% (active) in [15], 92.7% in assay [16] and -79.9% (active) in assay [17].
With `CC1(c2ccccc2)OC1C(=O)O` (centres undefined), the growth in assay [1] is 108%; in [2], 107%; in assay [4], 112%; in assay [5], 117%; in assay [6], 96.8%; in assay [7] it was 103%. The growth in assay [8] is 109%; in assay [9], 94.5%; in assay [10], 117%; in assay [11], 94.9%; in assay [12], 98.7%; in assay [14], 105%. Moreover, the growth in assay [15] was 101%; in assay [16], 96.5%; in assay [17], 105%.
Regarding `Cn1cc(-c2csc(-c3cn(C(=O)OC(C)(C)C)c4ccccc34)n2)c2cccnc21`, the growth in assay [1] was 75.3%; in assay [2] it was 76.3%; in assay [3], 104%; in [5] it was 74.9%; in [6] it was 59.8%; in assay [7], 14.6%. The growth in assay [8] was 73.1%; in assay [9], 29.3%; in assay [10], 43.4%; in [11] it was 60.3%; in assay [12], 11.4%; in [14] it was 53.6%. Besides, the figures for the growth in [15], in assay [16] and in assay [17] were 56%, 65.5% and 38.5%, respectively.
`CCSc1ncnc2c1ncn2C1OC(CO)C(O)C1O` (centres undefined): the growth is 38.5% in [1]; 29.5% in [2]; 29.5% in assay [3]; 46.1% in assay [4]; 41.3% in assay [5]; 2.14% (active) in [6]. Further, the growth was 23.4% in [7]; 29.1% in [10]; 49% in assay [11]; 24% in assay [12]; 28.4% in assay [13]; 19.2% in [14]. In addition, the growth in assay [15] was 12%; in assay [16], 8.16% (active); in [17] it was 11.8%.
For the compound `[B-][N+](CC)(CC)c1ccccc1`, the growth in assay [1] was 108%; in assay [2], 112%; in assay [3] it was 86.9%; in [4], 103%; in assay [5], 109%; in assay [6], 112%. Moreover, the growth is 112% in assay [7]; 120% in [8]; 110% in assay [9]; 102% in assay [10]; 99.3% in [11]; 109% in assay [13]. For the same compound, the growth in assay [14] is 95.9%; in [15], 100%; in [16], 105%; in [17] it was 105%.
For `COc1ccc(OCC(CO)N2CCN(c3ccccc3)CC2)cc1` (centres undefined), the growth in assay [1] is 131%; in assay [2], 93.6%; in assay [3] it was 103%; in assay [4] it was 92.4%; in [5], 106%; in assay [6], 112%. The growth in [7] was 102%; in [8], 96.6%; in assay [9] it was 99.9%; in assay [10] it was 101%; in assay [11], 97.5%; in assay [12], 108%. In addition, the growth is 110% in assay [13]; 83.4% in assay [14]; 95.7% in assay [15]; 99.7% in assay [16]; 105% in assay [17].
Regarding `O=C1C(Cl)=C(Nc2ccc(S(=O)(=O)c3ccc(NC4=C(Cl)C(=O)c5ccccc5C4=O)cc3)cc2)C(=O)c2ccccc21`, the growth in assay [1] was 5.2% (active); in assay [2], -61.8% (active); in assay [3], 100%; in assay [4] it was -84.9% (active); in assay [5] it was 78.9%; in assay [6], -18.5% (active). In addition, the growth in [7] was -98.4% (active); in assay [9], 43.6%; in assay [10], -39.6% (active); in assay [11] it was 31.4%; in assay [12], 10.5%; in [14], -55.1% (active). Moreover, the growth is -85.7% (active) in assay [15], 47.1% in assay [16] and 5.09% (active) in assay [17].
With `O=C1c2ccccc2C(=Cc2ccccc2)c2ccccc21`, the growth in assay [1] is 22.4%; in assay [2], 21.6%; in assay [3] it was 43.3%; in assay [4], 6.28% (active); in [5], -3.56% (active); in assay [6] it was 40%. Further, the growth in assay [7] was -36.5% (active); in [10], 29.4%; in assay [11], -3.95% (active); in assay [12], -56.4% (active); in [13], 12.6%; in assay [15], 5.11% (active). Further, the growth in [17] was -26.6% (active).
As to `O=C(O)/C(=C/c1ccc(O)cc1)c1ccccc1`, the growth was 95.5% in assay [1]; 95.7% in assay [2]; 84.4% in assay [3]; 98.7% in assay [4]; 112% in assay [5]; 99% in assay [6]. Also, the growth is 103% in assay [7]; 94.6% in assay [9]; 94.6% in assay [10]; 95.5% in assay [11]; 109% in [12]; 105% in assay [13]. Besides, the growth was 98% in assay [14], 92.7% in assay [15], 95.8% in assay [16] and 107% in assay [17].
For the compound `C=C(C)[C@@H]1CC[C@]2(CN)CC[C@]3(C)[C@H](CC[C@@H]4[C@@]5(C)CCC(=O)NC(C)(C)[C@@H]5CC[C@]43C)[C@@H]12`, the growth in assay [1] was 37.9%; in assay [2], 66.5%; in assay [3], 97.8%; in assay [4], 70.7%; in assay [5], 92%; in assay [6], 70.3%. Besides, the growth was 88% in assay [7]; 84.1% in assay [8]; 70% in assay [9]; 53.9% in [10]; 80.8% in assay [11]; 92.7% in [12]. The growth is 75.9% in assay [13]; 41.5% in assay [14]; 11.7% in assay [15]; 97.7% in assay [16]; 81% in assay [17].
On to `Fc1ccc2[nH]cc(-c3nc(-c4c[nH]c5ncccc45)cs3)c2c1`, for which the growth in [1] is 31.5%; in assay [2], 36.6%; in assay [3], 86.1%; in assay [5], 58.9%; in assay [6] it was 32.5%; in assay [7], 44.5%. Further, the growth is 31.4% in [8]; 27.1% in [9]; 47.3% in [10]; 20.6% in assay [11]; 62.1% in [12]; 47.2% in assay [13]. Further, the growth in assay [14] was 30.3%; in [15] it was 26.2%; in [16], 84.4%; in assay [17], 38.9%.
For `Nc1c(Cl)cc(N=Nc2ccccc2)cc1Cl`, the growth in [1] was 89.9%; in [2], 104%; in [3], 31.5%; in assay [5], 99%; in assay [6], 12.5%; in assay [7], 84.6%. Further, the growth in [8] is 94.8%; in assay [9], 100%; in assay [10], 49.6%; in assay [12], 105%; in [13], 88.8%; in assay [14], 19.7%. Further, the figures for the growth in [15] and in [17] were 67.4% and 85.7%, respectively.
Consider `CC/C(=N/NC(N)=O)c1ccccc1`, for which the growth in assay [1] was 97.8%; in assay [2], 103%; in assay [4], 120%; in [5], 116%; in assay [6], 108%; in assay [7] it was 109%. Also, the growth in [8] is 104%; in assay [9] it was 104%; in [10], 110%; in [11] it was 102%; in [12], 110%; in assay [13] it was 105%. The values for the growth in assay [15], in assay [16] and in assay [17] were 109%, 103% and 111%, respectively.
As for `Cc1cc(N2CCCCC2)nc(N(CCNc2ccnc3cc(Cl)ccc23)Cc2ccco2)n1`, the growth is -36.5% (active) in assay [1]; 22.3% in assay [2]; 50.2% in [3]; 43.2% in [4]; 77.9% in [5]; 18.1% in assay [6]. Also, the growth in [7] was -40% (active); in assay [8], 51.4%; in assay [9] it was 10.5%; in assay [10] it was -29.3% (active); in assay [11] it was 42.4%; in [12], 32.8%. The growth in [14] was 10.7%; in assay [15], 2.13% (active); in assay [16], 92.6%; in assay [17], 31.9%.
Regarding `O=C(N/N=C\c1c(O)ccc2ccccc12)C1CC1`, the growth in assay [1] is 40.4%; in assay [2] it was 33.1%; in assay [3], 90.9%; in assay [5], 44.9%; in assay [6], 24.3%; in assay [7], 1.02% (active). For the same compound, the growth in [8] is 74.6%; in [9], 9.42% (active); in assay [10], 53.6%; in [12] it was 64.9%; in [13], 51.7%; in assay [14], 31.1%. Further, the growth was 13.1% in assay [15], 101% in [16] and 51.6% in assay [17].
Regarding `CCCCCC1CCCCN1C(=O)OCC` (centres undefined), the growth was 103% in assay [1]; 107% in assay [2]; 94.7% in [3]; 105% in assay [4]; 98.5% in [5]; 104% in assay [6]. Further, the growth in [7] was 109%; in [8], 110%; in assay [9], 111%; in assay [10] it was 92.4%; in assay [11], 98.1%; in assay [12] it was 115%. The growth in assay [13] was 105%; in assay [15] it was 93.6%; in [16], 94.4%; in assay [17], 110%.
